Measurements: article PMC4336329 (PLoS ONE, 2015)
In all, about 310,000 compounds went through this assay and about 14,000 (4.5%) showed an effect of 50% or more. The effect is printed as a negative number. The list comes from a sample in which strong results are over-represented; it also holds similar structures and randomly drawn compounds.

These compounds were tested against human ether-à-go-go-related gene (hERG) potassium channel (human, UniProt Q12809) (assay: primary screen, population patch clamp on CHO cells stably expressing hERG; higher = less effect of the substance).
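Also: peak tail current of the secondary pulse compared with the same well before compound.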

Chain of human ether-à-go-go-related gene (hERG) potassium channel (Q12809 whole entry, looked up): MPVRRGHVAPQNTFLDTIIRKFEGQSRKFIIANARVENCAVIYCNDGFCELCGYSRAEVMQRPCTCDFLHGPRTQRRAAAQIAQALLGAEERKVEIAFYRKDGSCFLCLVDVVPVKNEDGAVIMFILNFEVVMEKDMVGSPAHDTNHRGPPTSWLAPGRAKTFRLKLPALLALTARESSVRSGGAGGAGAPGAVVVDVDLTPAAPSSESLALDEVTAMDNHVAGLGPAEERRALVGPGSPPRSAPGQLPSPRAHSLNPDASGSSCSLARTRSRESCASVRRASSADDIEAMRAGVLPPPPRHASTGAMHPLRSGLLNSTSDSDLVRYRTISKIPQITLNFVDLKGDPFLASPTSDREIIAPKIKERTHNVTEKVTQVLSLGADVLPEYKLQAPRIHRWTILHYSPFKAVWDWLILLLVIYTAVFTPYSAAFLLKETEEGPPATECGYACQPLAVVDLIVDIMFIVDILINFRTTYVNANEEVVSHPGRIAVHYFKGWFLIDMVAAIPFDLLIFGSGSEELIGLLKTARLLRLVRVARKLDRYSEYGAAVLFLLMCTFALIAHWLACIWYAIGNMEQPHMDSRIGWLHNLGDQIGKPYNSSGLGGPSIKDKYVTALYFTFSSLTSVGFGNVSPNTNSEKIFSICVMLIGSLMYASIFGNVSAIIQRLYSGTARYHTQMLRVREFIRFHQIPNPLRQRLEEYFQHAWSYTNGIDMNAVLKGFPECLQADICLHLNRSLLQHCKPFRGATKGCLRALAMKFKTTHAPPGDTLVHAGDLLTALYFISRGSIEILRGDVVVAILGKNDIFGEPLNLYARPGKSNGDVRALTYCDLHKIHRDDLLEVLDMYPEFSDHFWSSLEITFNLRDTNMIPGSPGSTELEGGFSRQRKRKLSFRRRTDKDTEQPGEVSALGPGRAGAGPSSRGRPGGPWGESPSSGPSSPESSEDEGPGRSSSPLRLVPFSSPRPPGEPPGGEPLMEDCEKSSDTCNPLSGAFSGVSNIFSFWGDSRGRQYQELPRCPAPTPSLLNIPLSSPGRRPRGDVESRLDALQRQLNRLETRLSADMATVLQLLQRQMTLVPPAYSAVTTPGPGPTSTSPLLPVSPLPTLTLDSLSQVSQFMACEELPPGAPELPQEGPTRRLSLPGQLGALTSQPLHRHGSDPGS

Row | SMILES | hERG current change (%, negative = inhibition) at 10uM [%]
1 | CN(CCOc1ccc(Cl)cc1)C(=O)c1cc([N+](=O)[O-])ccc1N1CCOCC1 | -66.7
2 | CCc1cc2c(s1)N(CC(=O)OC)C(=O)CN=C2c1ccccc1OC | 10.7
3 | COc1ccc(-n2nc(C(=O)NCC(=O)NCCCN3CCCCCC3)c3ccccc3c2=O)cc1Cl | -56
4 | CCc1cc(C(=O)N2CCN(C(=O)c3ccco3)CC2)sc1C | 10.6
5 | COc1ccccc1NC1=NC(C)(C)N=C(N)N1 | 23.2
6 | COc1cc(CN2CCN(S(=O)(=O)c3ccccc3)CC2)cc(OC)c1OC.O=C(O)C(=O)O | -5.31
7 | Cc1ccccc1CC(=O)NCc1cccnc1 | 10.8
8 | O=C(Cn1cc(-c2nnnn2-c2ccc(Cl)cc2)c(=O)c2ccccc21)c1ccccc1 | 4.29
9 | CCOCCCn1c(=O)c(NC(=O)c2ccc(OCC)cc2)c2n(c1=S)CCCCC2 | -27.8
10 | CC(=NCCO)c1c(O)n(C2CCCCC2)c(=O)[nH]c1=O | -5.36
11 | Cc1ccc2[nH]c(=O)c(CN(CC3COCCO3)C(=O)Nc3ccccc3C)cc2c1 (stereo not shown) | 3.87
12 | Cc1cccc(NC(=O)Nc2cc(C)on2)c1 | 9.14
13 | CCc1cc(Cn2nc(-c3ccccc3)cc2C(=O)NCCOC)on1 | -9.96
14 | CN(CCOc1ccc(Cl)cc1)C(=O)c1cc(S(=O)(=O)N2CCOCC2)ccc1N1CCCC1 | -63.7
15 | Cc1ccccc1-n1nnnc1SCc1cc(=O)n2ccsc2n1 | -25.6
16 | CCN(CC)CCNC(=O)c1c(C)n(-c2ccccc2)c2cc(Br)c(OC)cc12 | -51.5
17 | CCCC[C@@H]1CNC(=S)N1CCCC | 11
18 | COc1ccc(/C=N/Nc2nnc(C)n2N)cc1OC(C)=O.Cl | 14.3
19 | C=CCn1c(SCc2ccccc2)nc2scc(-c3ccc(C)o3)c2c1=O | 8.76
20 | C[C@@H]1C=C[C@](Cc2ccccc2)(C(=O)NCCc2c[nH]c3ccccc23)N1C(=O)c1ccccc1 | -7.94
21 | CCCn1c(=NC(=O)c2ccco2)c(C(=O)OCC)cc2c(=O)n3ccccc3nc21 | -66.7
22 | O=C(c1ccco1)N1CCCN(Cc2cn[nH]c2-c2ccc(-c3ccccc3)cc2)CC1 | -59.3

Row | SMILES | hERG current change (%, negative = inhibition) at 10uM [%]
23 | Cc1ccc(-c2c(C(=O)NCc3ccccc3)oc(=O)c3ccccc23)cc1 | 1.98
24 | O=C(Nc1nc2n(n1)C(c1ccc(F)cc1)CC(c1ccccc1)N2)c1ccco1 (stereo not shown) | -57.4
25 | COc1cc(C(=O)N2CCN(S(=O)(=O)c3ccc(C)cc3)CC2)ccc1OCc1c(C)noc1C | -21
26 | Cc1cc(C(=O)c2ccc3ccccc3c2)c(C)o1 | 2.09
27 | O=C(C1COc2ccccc2O1)N1CCN(c2ccc(F)cc2)CC1 (stereo not shown) | -40.7
28 | O=C1c2ccccc2NC(c2ccc(F)cc2)N1Cc1ccccc1 (stereo not shown) | -9.65
29 | COC1CCN(C(=O)CC2C(=O)NCCN2CC(C)(C)C)CC1 (stereo not shown) | 18.5
30 | Cl.NCCc1ccc(OCc2ccccc2)c(OCc2ccccc2)c1 | -22.1
31 | CN(C)c1ccc(/C=C/c2nc3ccccc3s2)cc1 | 17.7
32 | O=C(COC(=O)C1CCC(=O)N1)Nc1ccc(Br)cc1 (stereo not shown) | 12
33 | CC(NC(=O)C1CCN(S(=O)(=O)c2ccc(Br)s2)CC1)c1ccccc1 (stereo not shown) | -0.752
34 | CCc1cc2cc(C)ccc2nc1SCC(=O)NNC(=O)c1ccco1 | 21.9
35 | O=C(CC1C(=O)NCCN1C(=S)Nc1ccccc1)Nc1ccc2c(c1)OCCO2 (stereo not shown) | -15.2
36 | CC(C)N(C)C(=O)CCc1nnc(CCc2c[nH]c3ccccc23)o1 | 6.75
37 | Cl.O=C(CCN1CCCCCC1)Nc1cccc(F)c1 | -23.6
38 | CCOC(=O)C1=C(COC(=O)c2cccnc2Cl)NC(=O)NC1C (stereo not shown) | 6.19
39 | C=CCn1c(SCC(=O)Nc2ccc(S(N)(=O)=O)cc2)nnc1-c1cnccn1 | 13
40 | O=C(c1cccc(F)c1F)N1CCCC1 | 24.7
41 | COc1ccc2c(c1)C=C(CN1CCN(Cc3ccccc3C)C(CCO)C1)CO2 (stereo not shown) | -25.6
42 | COc1ccc(CNC(=O)C2CCCN(c3nccc(C)n3)C2)cc1 (stereo not shown) | -0.849
43 | CCOc1ccc(C(O)(CCC(C)C)C(CN2CCOCC2)c2ccccc2)cc1.Cl (stereo not shown) | 13.3
44 | Cc1ccc(NC(=O)CN2CCN(CCN=CC3=C(O)CC(c4ccccc4)CC3=O)CC2)cc1 (stereo not shown) | -67.4

Row | SMILES | hERG current change (%, negative = inhibition) at 10uM [%]
45 | O=C(C1CCN(S(=O)(=O)c2ccc(Cl)cc2)CC1)N1CCCCCCC1 | -16.1
46 | Cc1cccc(Cn2c(=O)c3c(nc4n3CCCN4Cc3ccccc3)n(C)c2=O)c1 | -38.8
47 | CCCOC(=O)CCCCCCCCC(O)CN1CCCCC1.Cl (stereo not shown) | -30
48 | CC1CCCN(C(=O)COC(=O)c2cc([N+](=O)[O-])ccc2N2CCOCC2)C1 (stereo not shown) | -14.6
49 | C=CCn1c(SCC(=O)NNC(=S)Nc2ccccc2)nnc1-c1ccccc1 | 15.9
50 | O=C(CNC(=O)/C(=C/c1ccccc1)NC(=O)c1ccc(Br)cc1)OCc1ccccc1 | -64
51 | CC(C)Cc1nc(N2CCN(C(=O)C(C)C)CC2)c(C#N)c2c1CCC2 | -27.2
52 | Cc1ccc(NC(=O)C(=O)NCc2ccc(/C=N/NC(=O)c3c(C)nc4cc(C)ccn34)o2)cc1 | -64
53 | O=C(CSc1ncccc1-c1nc2ccccc2[nH]1)Nc1ccc2c(c1)OCCO2 | -30.8
54 | COc1cccc(CNC(=O)C2Cc3ccccc3CN2C(C)=O)c1 (stereo not shown) | 2.81
55 | Cc1c(-c2ccccc2)c(=O)oc2ccc(O)cc12 | 13.8
56 | COC(=O)c1ccc(OCC2c3cc(OC)c(OC)cc3CCN2C(=O)C2CC2)cc1 (stereo not shown) | -56.3
57 | COc1ccccc1Nc1nc(N)nc(CSCCO)n1 | 15
58 | Cn1cc(Br)c(C(=O)NC2CCCCCC2)n1 | 2.74
59 | COC(=O)C1=C(c2c(C)noc2C)C[C@@H]2CC[C@H]1N2C(=O)NCCO | 20
60 | Cc1cc(C)cc(OCC(=O)Nc2ccccc2N2CCCCC2)c1 | -0.491
61 | CCN(CC)C(=O)c1csc(Nc2ccc(C)cc2)n1 | -34.8
62 | Cc1c(C(=O)NCCN2CCOCC2)oc2ccc(Br)cc12 | -15
63 | Cc1nn(C(C)C(=O)NCCCc2ccccc2)c(=O)c2nn(-c3ccccc3)c(C)c12 (stereo not shown) | -20
64 | Cc1ccc(NC(=O)C(=O)NCCN2CCN(C(=S)Nc3ccccc3)CC2)cc1 | -19.1
65 | C=CCOc1ccccc1CN1CCC(Oc2ccc(C(=O)N3CCCCC3)cc2)CC1 | -57.6
66 | O=C(NCc1cccnc1)c1ccccc1NS(=O)(=O)c1ccc(F)cc1F | 9.6

Row | SMILES | hERG current change (%, negative = inhibition) at 10uM [%]
67 | CC(=O)n1cc([C@@H]2C=C(C(=O)N3CCOCC3)O[C@H](OCCCCO)C2)c2ccccc21 | -51.6
68 | Cc1c(C(=O)N2CCC(N3CCSCC3)CC2)oc2c(F)cccc12 | -34.9
69 | O=C(Cc1ccc(F)cc1)N/N=C/c1ccncc1 | -8.56
70 | COc1cc(N/C(N)=N/c2nc(C)cc(C)n2)c(OC)cc1Cl | -56.7
71 | Cc1ccc(/C=N/NC(=O)CSc2nc3ccccc3n2Cc2ccccc2)o1 | -33.9
72 | COc1ccc(CCN2C(=O)NC(NC(C)=O)(C(F)(F)F)C2=O)cc1OC (stereo not shown) | 7.51
73 | CCOc1ccc(NC(=O)CN2CCN(CC(=O)Nc3cc(OC)cc(OC)c3)CC2)cc1 | -74.9
74 | Cc1cc(-c2cc(-c3ccccc3)on2)nc(NC2CCCC2)n1 | 15.7
75 | CCOc1ccc(NC(=S)N2CCC(N(C)CCN3CCOCC3)CC2)cc1 | -15.9
76 | O=C(NCCc1ccccc1)/C(=N\O)c1ccccc1 | 7.7
77 | O=C(COC(=O)c1cccnc1Cl)c1ccccc1 | -4.84
78 | COc1ccccc1S(=O)Cc1ccc(C(=O)NCCc2ccc(Cl)cc2)o1 (stereo not shown) | -65.4
79 | CCc1ccc(N(C(=O)c2csnn2)C(C(=O)NC2CCCC2)c2cccnc2)cc1 (stereo not shown) | -24.9
80 | CN1CC(C(=O)c2ccc(Cl)cc2)C(c2ccccc2)C1 (stereo not shown) | -31.8
81 | CCn1ncc(Br)c1C(=O)Nc1sc2c(c1C(=O)OC)CCC2 | -40.8
82 | Oc1ccc(N2CCN(c3ccnc4cc(Cl)ccc34)CC2)cc1 | -22.7
83 | CN(C)S(=O)(=O)c1ccc(N2CCCC2)c(C(=O)N2CCN(S(=O)(=O)c3cccc(F)c3)CC2)c1 | -10.7
84 | CC(=O)Nc1ccc(N2C(=O)c3ccc(C(=O)Nc4nnc(SCc5ccc(F)cc5)s4)cc3C2=O)cc1 | 13.4
85 | Cc1ccc(C(=O)NC(C(=O)NC2CCCC2)c2ccccc2)cc1 (stereo not shown) | 15
86 | COc1ccc(-n2cnc3cc(C(=O)NCCN4CCOCC4)ccc32)cc1 | -23.8
87 | COc1cccc(SCC2CSc3nc4ccccc4c(=O)n32)c1 (stereo not shown) | -22.3
88 | Cc1ccc(C(OCC(O)CN2CCCCC2CO)c2ccccc2)cc1 (stereo not shown) | -62.8
